Screening data: PubChem BioAssay, National Center for Advancing Translational Sciences (NCATS)
D2 ag-1: Beta-Arrestin HTS for Positive Allosteric Modulators of the Human D2 Dopamine Receptor: Agonists | 360,000 tested, 0.084% active | DiscoveRx PathHunter D2 beta-arrestin, luminescence, 90 min; 100% = 57 uM dopamine signal | activation, % (concentration not given with the values); in the data active = activation above about 40%
Target sequence (P14416 whole entry, looked up): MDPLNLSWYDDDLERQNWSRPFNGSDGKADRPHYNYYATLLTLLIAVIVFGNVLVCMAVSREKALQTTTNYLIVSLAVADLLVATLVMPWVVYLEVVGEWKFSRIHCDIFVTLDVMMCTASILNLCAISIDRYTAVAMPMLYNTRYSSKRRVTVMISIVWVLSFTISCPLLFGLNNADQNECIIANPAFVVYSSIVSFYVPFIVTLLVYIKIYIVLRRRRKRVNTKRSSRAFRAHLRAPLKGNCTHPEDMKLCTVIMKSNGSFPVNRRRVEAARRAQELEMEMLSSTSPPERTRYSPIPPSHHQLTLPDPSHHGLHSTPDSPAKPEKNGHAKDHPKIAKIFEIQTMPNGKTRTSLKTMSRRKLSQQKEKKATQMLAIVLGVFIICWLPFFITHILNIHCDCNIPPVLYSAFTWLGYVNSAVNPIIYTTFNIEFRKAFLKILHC
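Agonist mode: compounds alone added to overnight-plated D2 PathHunter cells for 90 min at 37 C, with 57 uM final dopamine (EC100) defining full response. Beta-arrestin recruitment detected by chemiluminescent reagent, read after 1 h at ambient temperature.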
D2 ag-2: HTS Assay for Allosteric Agonists of the Human D2 Dopamine Receptor: Primary Screen for Agonists; D(2) dopamine receptor (Homo sapiens), P14416; HEK293 T-REx D2 cells, calcium flux agonist mode; activation, % at 2 µM; 340,000 tested, 0.53% active;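 active = activation over 3 SD above normal in the single-dose calcium agonist read, cut at about 30% in these data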; also: 0% is about no effect
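In this primary screen, compounds producing a positive calcium signal within 180 s of addition to tetracycline-induced, force-coupled HEK293 Trex D2 cells are flagged; cells are dye-loaded with a no-wash calcium kit beforehand.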
D2 antag: HTS Assay for Allosteric Antagonists of the Human D2 Dopamine Receptor: Primary Screen for Antagonists; HEK293 TREx D2 cells, calcium flux, dopamine EC80; inhibition, % at 10 µM; 340,000 tested, 2% active; AID 485344, 2010; in the data active = inhibition above about 30%; inactive = below that, where a call was filed; also: 0% is about no effect
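Measurement of antagonist activity uses fluorescent calcium dye in inducible HEK293 T-REx D2 cells: 10 s baseline, compound addition with 180 s read, EC80 dopamine addition with a further 180 s read.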
D2 PAM-1: Beta-Arrestin HTS for Positive Allosteric Modulators of the Human D2 Dopamine Receptor: Potentiators; D(2) dopamine receptor (Homo sapiens), P14416; DiscoveRx D2 beta-arrestin cells, luminescence, 90 min; 100% = 57 uM dopamine signal; potentiation, % (concentration not given with the values); 360,000 tested, 0.23% active; in the data active = potentiation above about 50%
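PathHunter beta-arrestin assay in DiscoveRx D2 cells. Compounds were added with an EC20 of dopamine (50 nM final) for 90 min at 37 deg C. Luminescence was read 1 h after detection reagent, with 57 uM dopamine as the EC100 control.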
D2 PAM-2: HTS Assay for Positive Allosteric Modulators of the Human D2 Dopamine Receptor: Primary Screen for Potentiators. D(2) dopamine receptor (Homo sapiens), P14416. HEK293 T-REx D2, calcium flux, EC20 dopamine potentiation. potentiation, % at 10 µM. 340,000 tested, 0.34% active;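 active = potentiation over 3 SD above the plate norm, cut at about 30% in these data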; also: 0% is about no effect
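Calcium flux readout, no-wash dye, 1 read/s. Inducible HEK293 Trex D2 line, overnight 30 C. Compound alone 180 s (agonist flags), then EC20 dopamine, another 180 s to score potentiation.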
An asterisk follows results filed as active; ? = inconclusive; . = not tested or not shown. Shown are actives, neighbours in structure and some others; about 2.4% of the full set was active somewhere.

SMILES	D2 ag-1	D2 ag-2	D2 antag	D2 PAM-1	D2 PAM-2
CCc1c(C)nc2nc(SCc3ccccc3Cl)[nH]n2c1=O	-1	0	32*	-2	-2
COc1ccccc1C(=O)Nc1ccnn1C1CCN(Cc2csc(C(C)=O)c2)CC1	-2	1	32*	-28	-1
COc1ccc(S(=O)(=O)N2CCC(C(=O)NCc3ccc(C)cc3)CC2)cc1	-4	0	34*	-8	-1
CC(=O)c1ccccc1OCCCCN1CCCCC1	-5	2	58*	-5	-28
CCOc1ccccc1NS(=O)(=O)c1c(C)nc2sccn2c1=O	.	0	.	.	-1
COc1ccccc1OCCCCN1CCCCC1	2	.	.	-6	-19
OCC1(CCc2ccccc2)CCCN(CCCc2ccccc2)C1 (configuration not stated)	5	0	76*	-23	-23
COc1ccc(-c2c(C)nn3c(N4CCN(Cc5ccccc5)CC4)cc(C)nc23)cc1OC	-5	0	26	-1	31*
Cc1csc(NS(=O)(=O)c2cccc([N+](=O)[O-])c2)n1	2	1	34*	-9	-22
CC1Cc2ccccc2N1C(=O)CSc1nc2ccc(NC(=O)COc3ccccc3)cc2s1 (configuration not stated)	.	3	.	.	-6
COc1ccc(S(=O)(=O)N(C)C)cc1NC(=O)COC(=O)c1nc2nccc(C)n2n1	-2	-1	40*	-11	7
CC(=O)OC1=CN(Cc2ccccc2)S(=O)(=O)c2ccccc21	.	-1	.	.	5
CN(C)S(=O)(=O)c1cccc(NC(=O)COC(=O)c2ccc([N+](=O)[O-])o2)c1	11	-1	-2	78*	0
CCn1c(SCC(=O)Nc2cc(C)on2)nc2sc(C)c(C)c2c1=O	.	1	36*	.	-2
CC1CN(Cc2csc(-c3ccc(Cl)cc3)n2)CC(C)O1 (configuration not stated)	-2	-2	37*	-16	-23
N#C/C(=C\c1ccncc1)c1nc2ccccc2[nH]1	9	2	-6	21	3
Cc1ccc(-c2nc(CSCC(=O)N3CCN(c4ccccn4)CC3)c(C)o2)cc1	0	37*	-7	-2	-14
NC(=O)c1ccc(NC(=O)C2CCN(S(=O)(=O)Cc3ccccc3)CC2)cc1	.	1	.	.	.
Oc1ccc(Cl)cc1CNCc1ccc(F)cc1	-6	4	-2	-24	-15
COc1ccc(C(=O)N(Cc2sccc2C)C2CCS(=O)(=O)C2)cc1 (configuration not stated)	3	-1	38*	-14	0
O=c1cc(CN2CCN(C/C=C/c3ccccc3)CC2)c2cc(O)ccc2o1	1	1	83*	-27	-22
CN(C)S(=O)(=O)c1ccc(NC(=O)C2CC(=O)N(Cc3ccccc3)C2)cc1 (configuration not stated)	-1	0	-10	-6	31*
CCOC(=O)/C=C/C(=O)OCc1csc(CC(=O)Nc2ccccc2C)n1	-7	1	-2	8	-2
Cc1cc(C)cc(NC(=O)COC(=O)c2ccc(CN3CCCC3=O)cc2)c1	0	0	3	-3	0
O=C(NCCCN1CCN(CCCNC(=O)c2cccc(Cl)c2)CC1)c1cccc(Cl)c1	-2	-1	2	-24	-11
Nc1ccccc1NC1=CC(=O)CC(c2ccco2)C1 (configuration not stated)	-1	1	31*	-2	-3
Cc1cccc(N2CCN(C(=O)CCn3c(=O)[nH]c4ccsc4c3=O)CC2C)c1 (configuration not stated)	56*	-2	-1	?	21
COc1ccc(/C=N/NC(=O)c2ccncc2)c(OC)c1	-3	-1	-9	-2	6
Cc1ccccc1C(=O)O/N=C(\N)c1ccccc1	?	0	5	2	2
